In all, about 190,000 compounds went through this assay and about 1,300 (0.68%) were called active. The sample as a whole holds a higher share of actives than the screen did. A number with no mark means an inactive call. Rule as the data show it: active = inhibition above about 50%; inactive = the rest.
Target: Mannose-6-phosphate isomerase (Homo sapiens) (UniProt P34949)
Assay: human PMI inhibitors, high substrate, primary screen, biochemical, fluorescence intensity, high mannose 6-phosphate (AID 1220)
Conditions: recombinant PMI enzyme, coupled fluorescence intensity; at 20 µM; active compounds read high

Sequence of Mannose-6-phosphate isomerase (Homo sapiens) (P34949 whole entry, looked up): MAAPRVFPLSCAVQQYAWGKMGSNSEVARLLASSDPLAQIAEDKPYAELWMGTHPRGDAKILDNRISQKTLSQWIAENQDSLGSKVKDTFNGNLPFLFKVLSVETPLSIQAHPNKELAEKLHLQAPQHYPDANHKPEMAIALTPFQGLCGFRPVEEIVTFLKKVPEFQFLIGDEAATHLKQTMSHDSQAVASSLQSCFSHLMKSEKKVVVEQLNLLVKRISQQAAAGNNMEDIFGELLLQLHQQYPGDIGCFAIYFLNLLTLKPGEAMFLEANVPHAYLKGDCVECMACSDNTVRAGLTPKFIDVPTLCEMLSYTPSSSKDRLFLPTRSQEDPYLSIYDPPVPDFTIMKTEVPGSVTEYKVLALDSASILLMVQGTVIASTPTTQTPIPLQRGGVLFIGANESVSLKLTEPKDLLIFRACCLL

Row | SMILES | inhibition
1 | COC(=O)c1cccc([N+](=O)[O-])c1CN1CCCC(C(N)=O)C1 (centres undefined) | -6.5%
2 | Cc1ccn2c(-c3csc(NCc4ccco4)n3)c(C)nc2c1 | 48.7%
3 | Cc1ccc(NC(=S)NN(C)c2cc(C)nc(C)n2)cc1 | -11%
4 | COCc1cc(C)nc2sc(C(=O)NCCO)c(-n3cccc3)c12 | -8.1%
5 | COc1ccc(CN2CCCC(CNC(=O)c3ccc(F)cc3)C2)c(F)c1 (centres undefined) | -6%
6 | O=[N+]([O-])c1ccccc1S(=O)(=O)N1CCN(Cc2ccc3c(c2)OCO3)CC1 | -3.6%
7 | O=[N+]([O-])c1cccc(-c2nc(N3CCOCC3)c3ccccc3n2)c1 | -8.1%
8 | CCc1ccccc1NC(=O)Nc1ccc(F)cc1F | -2.1%
9 | Cc1ccc(C2C(C#N)=C(N)Oc3c2sc2ccccc32)o1 (centres undefined) | 57.5% (active)
10 | COc1ccc(NC(=O)c2cc3c(=O)n4ccccc4nc3n2C)c(OC)c1 | 6.3%
11 | COc1ccc2c(c1)c1ncn(Cc3ccco3)c(=O)c1n2C | 0.7%
12 | Cc1ccc(OCC(=O)N/N=C\c2cn(C)c3ccccc23)c([N+](=O)[O-])c1 | 14%
13 | COCCN=C1NN=C(c2cc(C)n(CC3CCCO3)c2C)CS1 (centres undefined) | 54.9% (active)
14 | COc1cc(C(=O)O/N=C2/C=CC(=O)C(C)=C2C)cc(OC)c1OC | 66% (active)
15 | CCC(C)(C)n1nnnc1C(c1ccncc1)N1CCC(C)CC1 (centres undefined) | -5.6%
16 | Cc1ccc(S(=O)(=O)NCC(=O)NCC(=O)OCC(=O)N2CC(=O)Nc3ccccc32)cc1C | 13.9%
17 | O=C(CN1CC(=O)Oc2ccccc21)OCC(=O)c1ccccc1 | 11.2%
18 | COc1ccc(C2Nc3ccccc3C(=O)N2NS(=O)(=O)c2ccc(C)cc2)cc1 (centres undefined) | 5.5%
19 | COc1cc(C(=O)OCCNC(=O)c2ccncc2)cc(OC)c1OC | -20%
20 | CCN(C(=O)CN1CCN(c2ccc(O)cc2)CC1)c1c(N)n(Cc2ccccc2)c(=O)[nH]c1=O | 51.6% (active)
21 | COc1ccccc1NC(=O)Cn1cnc2sc(C(=O)NCc3ccco3)c(C)c2c1=O | -4.1%
22 | CN1CCc2c(sc3c2C(=O)NC(c2ccccc2)N3)C1 (centres undefined) | 33%
23 | CCOc1ccc(OCCCCNCCN)cc1 | -2.4%
24 | O=C(NC(=S)Nc1ccc2ncccc2c1)c1ccccc1 | 55.9% (active)
25 | Cc1ccc(/C=C2\SC(=S)N(C3CCS(=O)(=O)C3)C2=O)o1 (centres undefined) | 41.2%

Row | SMILES | inhibition
26 | FC(F)(F)c1cnc(Oc2cccc3ccccc23)c(Cl)c1 | 10.7%
27 | CN(C)S(=O)(=O)c1cccc(NC(=O)c2ccc(N3CCOCC3)c([N+](=O)[O-])c2)c1 | 8.9%
28 | CN(C)c1ccc(C=Nc2ccc(N(C)C)cc2)cc1 | 59.2% (active)
29 | O=C(Nc1nc2ccccc2n1CCN1CCCCC1)c1ccc(Cl)cc1 | -11.3%
30 | CCCCCCn1c(N)c(C#N)c2ccc([N+](=O)[O-])cc2c1=O | 63.1% (active)
31 | CCc1ccc2c(c1)C(c1cccs1)=NNC(c1cccnc1)=N2 | 3.3%
32 | O=C(CNC(=S)N(CCCN1CCOCC1)Cc1cccs1)N1CCOCC1 | -1.9%
33 | CCC(C)C(=O)N1c2ccccc2C(=C2SC(C(=O)OC)=C(C(=O)OC)S2)C(=S)C1(C)C (centres undefined) | 48.7%
34 | Cc1cc(NC(=O)C23CC4CC(C2)CC(n2cnc([N+](=O)[O-])n2)(C4)C3)no1 | 11.1%
35 | COc1cccc(C(c2sc3nc(C)nn3c2O)N2CCc3ccccc3C2)c1 (centres undefined) | 42.6%
36 | CCS(=O)(=O)N1CCN(S(=O)(=O)c2ccccc2)CC1 | 1.8%
37 | O=C(COS(=O)c1ccccc1)Nc1cc(Cl)ccc1N1CCOCC1 (centres undefined) | 8.4%
38 | CCOC(=O)N1CCC(N2Cc3cccc(C(=O)Nc4ccc(F)cc4)c3C2=O)CC1 | -3.9%
39 | Nc1ccc2[nH]ncc2c1 | 48.1%
40 | O=C(O)C1=C[C@@H](c2ccc(C(F)(F)F)cc2)C[C@@H](OCc2ccc(CO)cc2)O1 | -0.6%
41 | CC(C)C(=O)NC(c1ccc([N+](=O)[O-])cc1)c1c(O)ccc2ccccc12 (centres undefined) | 59.5% (active)
42 | COc1cc(/C=N/S(=O)(=O)CCc2ccccc2)cc(OC)c1O | 61.1% (active)
43 | NC(=O)c1c(NC(=O)c2cc3ccccc3o2)sc2c1CCC2 | 2.2%
44 | CCN(CC)c1ccc(NC(=O)c2ccccc2F)cc1S(=O)(=O)Nc1ccccc1OC | -13.8%
45 | Nc1ncc(Br)cc1N=Cc1ccccc1 | 24.6%
46 | CNC(=S)N1N=C(c2ccccc2)CC1c1ccccc1Cl (centres undefined) | 1%
47 | Cc1ccc(C=Nc2ccccc2C(N)=O)cc1 | 0.6%
48 | CCN(CC)C(=O)C(=O)Nc1ccc(OCc2ccccc2)cc1 | 0.5%
49 | COc1cc(C2C(C#N)=C(N)Oc3c2ccc2ccccc32)ccc1OCC(=O)Nc1cccc(C)c1 (centres undefined) | 53.4% (active)
50 | O=C(COc1cccc2cccnc12)NCc1cccs1 | 37.7%

Row | SMILES | inhibition
51 | Cc1ccc(Nc2nc(-c3c(C)nc4ncccn34)cs2)cc1 | 18.6%
52 | Cc1nn(-c2ccccn2)c2c1-c1nc(N)ncc1CC2 | 40.6%
53 | O=C(O)C1CCCCC1C(=O)Nc1ccccc1F (centres undefined) | 7%
54 | Oc1ccc(CN2CCN(c3ccccc3)CC2)c2cccnc12 | 50.5% (active)
55 | CC(C)C(=O)Nc1ccc(C(=O)N2CCCCCC2)cc1 | -8.1%
56 | COc1ccc2c(c1)Cc1sc(NC(=O)c3cccnc3)nc1-2 | 64.2% (active)
57 | Nc1cc(Cl)ccc1Oc1ccc(Cl)cc1 | -1.6%
58 | O=C(NCc1nc2ccccc2[nH]1)C1=C[C@H](c2ccccc2)C[C@H](OCc2ccc(CO)cc2)O1 | 11%
59 | Cc1cc(N)n(-c2ccc(C(=O)O)cc2)n1 | 2.1%
60 | CCN(CC)CCOC(=O)c1ccc(NC(=O)CNC(=O)C2CCCCC2)cc1 | -12.4%
61 | N#CC1=C(N)SC(N)=C(C#N)C1c1c(Cl)cccc1Cl | 6%
62 | CCN(c1ccccc1)S(=O)(=O)c1ccc2[nH]cc(C(=O)N3CCOCC3)c(=O)c2c1 | 8.3%
63 | COc1ccc(N2C(=O)CSC(c3ccccc3)C2=O)cc1 (centres undefined) | 4.1%
64 | Cc1oc(/N=C/c2c(O)ccc3ccccc23)c(C#N)c1C | 53.7% (active)
65 | O=C(O)C1C2CCC(O2)C1C(=O)Nc1cccc(F)c1 (centres undefined) | -3.7%
66 | CCc1nc(N2CCOCC2)c(C#N)c2c1CCCC2 | 4.2%
67 | COc1cc(NC(=O)COC(=O)C2CC2)c(C)cc1[N+](=O)[O-] | -8%
68 | CCOc1cc(N2CCOCC2)c(OCC)cc1NS(=O)(=O)c1ccc(Cl)s1 | 54.3% (active)
69 | CC(Sc1nncn1C)C(=O)Nc1nnc(-c2ccccc2)s1 (centres undefined) | 6%
70 | COc1cc2cc(C(N)=O)c(N)nc2cc1OC | -0.4%
71 | CCSc1nnc(NC(=O)CCc2ccc(OC)cc2)s1 | 8.9%
72 | CNc1nc2ccccc2n1N | -3.8%
73 | CC(=O)Oc1ccc2c(c1)c(C(C)=O)c(C)n2C | -2.9%
74 | O=C(CSc1nnc(C2CC2)n1Cc1ccccc1)N1CCN(S(=O)(=O)c2ccccc2)CC1 | -3.7%
75 | N#Cc1c2c(c(NCc3cccnc3)n3c1nc1ccccc13)CCC2 | 11.3%

Row | SMILES | inhibition
76 | Oc1ccc(/C=N/Nc2nc(N3CCCCCC3)nc(N3CCCCCC3)n2)c(O)c1 | 19.9%
77 | Cc1cc(Nc2ccc(F)cc2Cl)n2ncnc2n1 | 16.6%
78 | Cc1ccc(CN2CCCNC2=O)cc1 | -2.5%
79 | Cc1nn(Cc2c(F)c(F)c(F)c(F)c2F)c(C)c1NC(=O)c1ccc(COc2cc(Cl)ccc2Cl)cc1 | 0.7%
80 | CC1CCCCC1N1CN=C(Nc2nc3ccccc3s2)NC1 (centres undefined) | 8.2%
81 | Cc1nnc(SCc2nnc(-c3cccs3)o2)n1Cc1ccccc1 | -7.3%
82 | Cc1cc(N/N=C/c2ccc(O)cc2O)nc(-c2ccccc2O)n1 | 52.9% (active)
83 | CCNC(=S)Nc1ccc(S(=O)(=O)Nc2cc(C)nc(C)n2)cc1 | -7.6%
84 | CCOC(=O)CNC(=O)CSc1nnc(SCC(=O)NCC(=O)OCC)s1 | -6.4%
85 | Cc1ccc(OCC(=O)c2cc(C)n(C)c2C)c([N+](=O)[O-])n1 | 42.3%
86 | Cc1nc2ccc(NC(=S)N3CCN(c4ccccn4)CC3)cc2nc1C | 18.3%
87 | Cn1nc(-c2ccc(Cl)cc2)nc2c(=O)n(C)c(=O)nc1-2 | 10.6%
88 | Oc1ccc2ccccc2c1Br | 52.5% (active)
89 | COc1cc(C(=O)O/N=C(\N)c2ccc([N+](=O)[O-])cc2)cc(OC)c1OC | 5.3%
90 | CC(=O)c1ccc(N(C)C)c2c(N(C)C)cccc12 | 38.5%
91 | Cc1ccsc1C1C(C#N)=C(N)N(N(C)C)C2=C1C(=O)CCC2 (centres undefined) | 15.7%
92 | Oc1ccc(Cn2ccnc2)c2cccnc12 | 7.4%
93 | Cc1cnc(C(=O)N2CCCC(C(=O)c3ccc(C(C)(C)C)cc3)C2)cn1 (centres undefined) | 5.6%
94 | O=c1[nH]c2ccccc2c(O)c1-c1cc2ccccc2oc1=O | -2.4%
95 | COc1ccc(C(=O)Nc2ccc3c(c2)OCCO3)cc1 | -6.5%
96 | CC(C)C(=O)NC(=S)Nc1ccc(S(=O)(=O)NC(C)(C)C)cc1 | -1.7%
97 | CC(C)(C)CC(C)(C)c1ccc(O)c(CN2CCN(CCC#N)CC2)c1 | 4.7%
98 | O=C(Nc1ccccc1N1CCCCC1)c1ccc(-c2cccc(Cl)c2)o1 | 1.7%
99 | CCC(Sc1ccc2nnc(-c3ccc(OC)c(OC)c3)n2n1)C(=O)O (centres undefined) | -19.3%

From PubChem BioAssay AID1220 (Sanford-Burnham Center for Chemical Genomics, 2008)
